Source: PubChem
TDP1 cell CPT: DT40-hTDP1 cell growth loss with CPT; chicken DT40 Tdp1-/-;hTDP1 cells + 20 nM CPT, ATP luminescence, 48 h; Potency, µM (top dose mostly 46.2 µM), without a hit: at the top dose activity change, negative = growth inhibition, hits mostly inhibitors; 12% of 420,000 active; also: % is scaled to controls: 0 for no effect and ±100 for the full control effect; nearly all actives have a fitted effect of over 55% in size
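Cell growth measured by CellTiter-Glo luminescence after a minimum 48 h, 37 C compound exposure with 20 nM CPT in Tdp1-knockout DT40 cells stably expressing hTDP1, seeded 400/well; qHTS titration format.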
TGFb SMAD3 inh: inhibitors of TGF-b signaling | 1.2% of 410,000 active | Potency, µM (highest dose often 46.1 µM), for the others: top-dose activity, negative = inhibition, actives largely listed as inhibitors | HepG2 CAGA-GFP TGF-b/SMAD3 reporter, GFP fluorescence, 18 h; TGF-beta stimulated, 500 pg/mL final; also: % is scaled to controls: 0 for no effect and ±100 for the full control effect; nearly all actives have a fitted effect of over 65% in size
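Per well, imaged GFP fluorescence of HEPG2 CAGA-GFP cells gives the signal; cells get compound, then TGF-beta (500 pg/mL final), 18 h at 37 degrees C; %Activity versus -TGF-beta and +DMSO controls.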
TDP1 cell noCPT: qHTS for Inhibitors of human tyrosyl-DNA phosphodiesterase 1 (TDP1): qHTS in cells in absence of CPT. Potency, µM (titrated, usually from 46.2 µM), for inactives: at the highest dose activity change, negative = growth inhibition, most hits filed as inhibitors. 15% of 420,000 active. DT40 Tdp1-/- hTDP1 cells, no CPT, ATP luminescence, 48 h; also: % is scaled to controls: 0 for no effect and ±100 for the full control effect; nearly all actives have a fitted effect of over 55% in size
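Luminescent ATP content (CellTiter-Glo) served as the growth readout. Knockout chicken DT40 cells expressing human TDP1 were exposed to compounds without camptothecin for a minimum 48 hr at 37 °C.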
ATXN2 expr inh: ATXN2 expression inhibition | AID 1745845 | 0.72% of 360,000 active | Potency, µM (series often up to 57 µM), without a hit: top-dose activity change, negative = inhibition, usual class: inhibitors | HEK-293 ATXN2-luciferase reporter, luminescence, 24 h; also: % is scaled to controls: 0 for no effect and ±100 for the full control effect; nearly all actives have a fitted effect of over 55% in size
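ATXN2-luciferase reporter cells (luciferase flanked by upstream and downstream ATXN2 gene portions) were treated 24 h at 37 °C with compounds at up to 57 uM. SteadyGlo luminescence gave expression; GF-AFC fluorescence gave viability.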
S2 tox: cell viability loss in ATXN counter-screen; S2 cells (HEK-293 line with an ATXN2-luciferase reporter) viability, CellTiter-Fluor protease fluorescence, 24 h; Potency, µM (titrated, usually from 56.7 µM), most hits filed as cytotoxic; 0.49% of 400,000 active; AID 651635; also: nearly all actives have a fitted effect of over 40% in size
HepG2 viability: counter-screen for TGF-b inhibitors: cytotoxicity in HepG2 cells; HepG2 CAGA-GFP viability, ATP luminescence, 18 h; Potency, µM (titrated, usually from 46.1 µM), for the others: at the highest dose activity change, negative = cytotoxicity, actives largely listed as cytotoxic; 0.76% of 410,000 active
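HepG2 CAGA-GFP cells (1000/well, DMEM with 1% FBS) received compound, then TGF-beta at 500 pg/mL final, and were incubated 18 hours at 37 degrees C. Viability was read by CellTiter-Glo luminescence. Media-only wells were set as complete cell-killing and DMSO as no toxicity.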
Active calls of the source: *; i = inactive; ? = inconclusive; . = no result given; [ ] = dose if it differs, or a comment. Most compounds without a hit are left out; they make up all but 17% or so of the library. Calls follow the shape of the dose curve; as a rule, active = well fitted curve in the direction sought with a large enough effect; inconclusive = small, poorly fitted or top-dose-only effect, or another doubt; inactive = no such curve, though single readings can be large; an effect the other way counts as inactive or inconclusive. Potency is read from the fitted curve at half-maximal effect.

SMILES | TDP1 cell CPT | TGFb SMAD3 inh | TDP1 cell noCPT | ATXN2 expr inh | S2 tox | HepG2 viability
O=C(c1nc[nH]c1C(=O)N1CCN(c2ccccc2)CC1)N1CCN(c2ccccc2)CC1 | 13µM* | 7% | -8% | -1% | i | 6%
Clc1ccccc1CSc1nc(NCCc2ccccc2)c2ccccc2n1 | ? | -2% | 13µM* | . | . | -17%
Cc1ccc(/C=C2\SC(N3CCN(C(c4ccccc4)c4ccccc4)CC3)=NC2=O)o1 | 15µM* | ? | 12µM* | -20% | ? | -9%
Cc1cnc(C(=O)NC2CC(C)(C)Cc3c2cnn3-c2cccc(F)c2)cn1 (stereo not drawn) | ? | -13% | ? | 0% | i | -60%
O=C(Nc1cccc([N+](=O)[O-])c1)C1C2CC/C=C\CCC21 (stereo not drawn) | -28% | ? | 18µM* | -8% | i | 10%
O=C(COC(=O)c1nc(Cl)ccc1Cl)Nc1cccc(S(=O)(=O)N2CCOCC2)c1 | -14% | -14% | 0% | 10% | i | 0%
Cc1cc(C)cc(NS(=O)(=O)c2ccc(-c3cc(C)no3)cc2)c1 | 1.3µM* | 13µM* | 1.2µM* | . | . | -54%
COc1ccc(NC(=O)Nc2cccs2)cc1Cl | ? | 0% | 23µM* | . | i | -21%
Cc1cccc(C)c1NC(=O)c1ccc2sc([C@@H]3O[C@H](CO)[C@H](O)[C@H](O)[C@H]3O)nc2c1 | -11% | 0% | 5% | 6% | i | -2%
CSCCC(NS(=O)(=O)c1ccc2c(c1)oc(=O)n2C)C(=O)N1CCN(c2ccc(F)cc2)CC1 (stereo not drawn) | -7% | -8% | ? | . | . | 2%
O=S(=O)(c1ccc(S(=O)(=O)N2CCCC2)cc1)N1CCCCCC1 | 4% | 1% | -10% | 5% | i | -24%
Cc1[nH]nc(N=CC2=C(O)CC(c3ccco3)CC2=O)c1-c1ccccc1 (stereo not drawn) | ? | 6% | ? | 0% | i | -15%
O=C(NC(=S)Nc1nc2c(s1)CCCC2)c1ccccc1 | ? | -2% | 29µM* | 70% | i | -16%
CC(=O)c1ccc(S(=O)(=O)NCC(=O)N2CCN(C/C=C/c3ccccc3)CC2)cc1 | ? | -35% | -24% | -20% | i | -14%
COc1ccc(S(=O)(=O)N(C)C[C@H]2Oc3c(NC(=O)c4ccncc4)cccc3C(=O)N([C@H](C)CO)C[C@@H]2C)cc1 | 1% | 8% | 2% | 1% | i | -3%
O=[N+]([O-])c1ccc(Nc2nc(N3CCOCC3)nc(N3CCOCC3)n2)cc1 | ? | 20% | ? | -12% | . | 16%
Cc1ccn2c(NCc3ccccc3)c(-c3cccc(SC4CCCCC4)c3)nc2c1 | 23µM* | 13µM* | ? | ? | ? | -53%
Cc1ccc2cc(CN(C(=O)c3cccs3)c3ccccc3)c(=O)[nH]c2c1 | ? | -1% | ? | 0% | i | 0%
COC(=O)c1cn([C@@H]2C[C@@H](C(=O)Nc3cccc(SC)c3)N(C3CCCC3)C2)nn1 | 3%[9.04 µM] | . | -24% | . | i | .
COc1cc(/C=C(/C(=O)c2cccs2)c2nc3ccccc3[nH]2)cc(OC)c1O | ? | ? | 16µM* | ? | ? | 13µM*
Cc1ccc(CNC(=O)CSCc2nc(-c3cccc(C)c3)oc2C)cc1 | ? | ? | ? | . | . | -26%
COc1cc(OC)cc(-c2nc3nc(C)c(CCC(=O)Nc4ccc(F)cc4F)c(C)n3n2)c1 | ? | -25% | 13µM* | 5% | i | -25%
O=[N+]([O-])c1ccc(N2CCN(C(=S)NC3CCCCC3)CC2)cc1 | 16µM* | -12% | 9.2µM* | -23% | i | -21%
CCCCNC(=O)CSc1nc2ccc(Nc3nc(N4CCOCC4)nc(N4CCOCC4)n3)cc2s1 | 18µM* | -26% | 9.2µM* | . | ? | -44%
COCCn1c(SCC(=O)c2cc(C)n(C)c2C)nc2ccccc2c1=O | ? | -4% | 13µM* | -3% | i | -20%
SMILES | TDP1 cell CPT | TGFb SMAD3 inh | TDP1 cell noCPT | ATXN2 expr inh | S2 tox | HepG2 viability
COC(=O)CC(CP(=O)(O)CN(C)C=O)C(=O)OC (stereo not drawn) | -3% | 19% | -10% | -3% | i | 0%
Cn1c(=O)n(C)c2cc([N+](=O)[O-])c(N3CCN(C(=O)C(C)(C)C)CC3)cc21 | 16µM* | -4% | 13µM* | -8% | i | -15%
Cc1cccc(C)c1NC(=O)C(c1ccc([N+](=O)[O-])cc1)N(C)C(=O)c1ccccn1 (stereo not drawn) | 6.5µM* | -6% | 3.3µM* | 4% | i | -6%
O=C(O)CSCc1nc2cccnc2n1C1CCCCC1 | -10% | 0% | ? | 0% | i | 0%
Cc1ccc(S(=O)(=O)N=Nc2c(O)[nH]c3ccccc23)cc1 | -26% | -5% | -1% | 1% | ? | -3%
CC1(C(=O)NS(=O)(=O)c2ccc(C#N)cc2)CCN1C(=O)C1(c2ccc(Cl)cc2)CC1 (stereo not drawn) | -25% | 22% | -7% | -4% | i | -2%
Cc1nc(Nc2ccccc2Br)c2nnn(Cc3ccccc3)c2n1 | ? | 22% | ? | . | i | 2%
CC1CCc2cc(F)ccc2N1C(=O)CCl (stereo not drawn) | 5.8µM* | -62% | 6.5µM* | ? | . | -35%
O=C(Cn1c(=O)oc2cc(S(=O)(=O)N3CCCC3)ccc21)NC1CCCCC1 | -3% | -5% | -28% | -6% | i | 0%
CCCCCCCCCCCCCCC(O)C[N+](C)(CCO)CCO (stereo not drawn) | 2.3µM* | ? | 3.7µM* | -38% | ? | -104%
Cc1sc(C(=O)Nc2ccc3ccccc3c2)cc1CC(=O)O | 0% | -3% | -1% | 13% | i | 1%
COc1cc(NC(=O)c2cc3nc(-c4ccc(C)cc4)cc(C(F)(F)F)n3n2)cc(OC)c1OC | ? | 15% | 7.3µM* | 0% | i | -3%
CCOc1ccc(CCNC(=O)C(C)n2nc(C)c3c(C)n(-c4ccccc4)nc3c2=O)cc1 (stereo not drawn) | -22% | 0% | -13% | 0% | i | -4%
C#CC(=O)CCC1CCCN1C(=O)OC(C)(C)C (stereo not drawn) | 15µM* | 0% | ? | -23% | ? | -10%
CN(C)S(=O)(=O)c1ccc(NC(=O)Cn2nc(-c3ccc4c(c3)OCCO4)ccc2=O)cc1 | ? | 1% | 21µM* | 15% | i | 2%
CCc1ccccc1N(C)C(=O)Nc1cn(CC(C)C)c(=O)c2ccccc12 | 15µM* | 5% | 23µM* | 3% | i | -73%
CCC(C)(C)n1nnnc1C(c1ccccc1)N1CCN(C2CCCC2)CC1 (stereo not drawn) | 3% | 0% | -28% | 7% | ? | 10%
Nc1nc(=O)n(C2CC(O)C(CO)O2)cc1Cl (stereo not drawn) | ? | -5% | -26% | 5% | i | -2%
O=C(NCc1cccnc1)c1cnn(-c2nccc(-c3cccs3)n2)c1C1CC1 | -1%[9.04 µM] | . | ? | . | i | .
CSc1ncc(C(=O)N2CCN(c3cc(Cl)ccc3C)CC2)c(C)n1 | -27% | -24% | ? | ? | i | -21%
CCCc1cc(=O)oc2cc(OC(C)C(=O)NCCCn3ccnc3)ccc12 (stereo not drawn) | -9% | 1% | 5% | 2% | i | -16%
